Reference: PubChem BioAssay
Activity calls are given as the source filed them. Cut-off read from the data, not from the text of the source, unless noted: active = inhibition above about 80%; inactive = the rest.

Tests used:
[1] = BT084 cell growth, single and combined drugs, ICGC_MB145, cisplatin and BGB IC40 combos (AID 1671461); settings: BT084 medulloblastoma cells, drug combinations, stronger effect = higher value;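 note: cells exposed to drugs for 96 hours; 0% = vehicle DMSO and 100% = high DMSO full killing control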
[2] = RCMB18 cell growth, single agent and combined, cisplatin and BGB IC40 combos (AID 1671462); settings: RCMB18 medulloblastoma cells, stronger effect = higher value;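 note: cells exposed to compound for four days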
[3] = CRL1545 cell growth, single agent and combined, cisplatin and BGB IC20 combos (AID 1671464); settings: CRL1545 osteosarcoma cells, stronger effect = higher value;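 note: cells exposed to compound for 96 hours before readout; 0% = vehicle DMSO and 100% = high DMSO killing control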
[4] = viability loss with induced miR-34 in A549 – imaging, A549 dox-inducible miR-34, nuclei and caspase counts, primary screen (AID 1347080;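 active = compounds whose cell count with miR-34 switched on is under 0.7 times the count with it off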); settings: A549 miR-34 inducible, Hoechst nuclei count, 48 h
[5] = MELAS cybrid and Rieske KO viability enhancers – cell-based, MELAS cybrids, Rieske KO mouse fibroblasts, CellTiter-Glo, primary screen (AID 1508586;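 active = mean z-score across replicates of 1.96 or higher in either the MELAS or the Rieske mutant cell line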;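 note: z relative to plate mean and SD of compound and empty wells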); settings: low glucose
[6] = growth inhibition, single agent or in combination, cell-based, chromothripsis tumors, cisplatin or BGB combos (AID 1671449); settings: LFS_MB_P medulloblastoma cells;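 note: cells exposed for 96 hours; 0% = vehicle DMSO and 100% = killing by high DMSO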
[7] = growth inhibition, single agent and combos, cell-based, chromothripsis tumors, cisplatin or BGB combos (AID 1671450); settings: HDN33 neuroblastoma cells, stronger effect = higher value;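 note: cells exposed to compound for four days; 0% = vehicle DMSO and 100% = cell killing by high DMSO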
[8] = growth inhibition, single agents and combos, ICB984, cell-based, cisplatin or BGB combos, synergistic combos for chromothripsis tumors (AID 1671451; call rule not given here;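 note: cells exposed for 96 hours before readout; 0% = vehicle DMSO and 100% = killing by high DMSO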); settings: ICB984 medulloblastoma cells, drug combinations, stronger effect = higher value
[9] = growth inhibition, single agents and combos, LFS_MB_1R, cell-based, cisplatin or BGB combos, synergistic combos for chromothripsis tumors (AID 1671452); settings: LFS_MB_1R medulloblastoma cells, stronger effect = higher value;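 note: cells exposed for 96 hours before readout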
[10] = growth inhibition, single agents and combos, HTB85, cell-based, BGB or cisplatin IC20 combos, synergistic combos for chromothripsis tumors (AID 1671453); settings: HTB85 osteosarcoma cells, drug combinations, stronger effect = higher value;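 note: cells exposed for 96 hours before readout; 0% = vehicle DMSO and 100% = high DMSO killing control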
[11] = growth inhibition, single agents and combos, CRL2098, cell-based, BGB or cisplatin IC20 combos, synergistic combos for chromothripsis tumors (AID 1671454); settings: CRL2098 osteosarcoma cells, drug combinations, stronger effect = higher value;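 note: cells exposed for 96 h before readout; 0% = vehicle DMSO and 100% = killing by high DMSO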
[12] = growth inhibition, single agents and combos, HD-MB03, cell-based, BGB or cisplatin IC20 combos, synergistic combos for chromothripsis tumors (AID 1671455; in the data active = inhibition above about 83%;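 note: 0% = vehicle DMSO and 100% = high DMSO as cytotoxic control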); settings: HD-MB03 medulloblastoma cells, stronger effect = higher value
[13] = growth inhibition, single agents and combos, UWB1.289, cell-based, BGB or cisplatin combos, synergistic combos for chromothripsis tumors (AID 1671456); settings: UWB1.289 ovarian carcinoma cells, stronger effect = higher value;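 note: cells exposed to compound for four days; 0% = vehicle DMSO and 100% = killing by high DMSO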
[14] = growth inhibition, single agents and combos, LFS_MB_2R, cell-based, cisplatin combos, synergistic combos for chromothripsis tumors (AID 1671457); settings: LFS_MB_2R medulloblastoma cells, stronger effect = higher value;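 note: cells exposed to compound for four days before readout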
[15] = growth inhibition, MDA-MB-436, cell-based, BGB or cisplatin combos, synergistic combos for chromothripsis tumors (AID 1671458; call rule not given here;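 note: cells exposed for 96 hours; 0% = vehicle DMSO and 100% = killing by high DMSO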); settings: MDA-MB-436 breast carcinoma growth inhibition, drug combinations, stronger effect = higher value
[16] = UWB1.289_BRCA1 ovarian cancer growth, cell-based, BGB or cisplatin combinations (AID 1671459); settings: UWB1.289 BRCA1 ovarian carcinoma, drug combinations, stronger effect = higher value
[17] = drug combination toxicity in non-malignant astrocytes – cell-based, BGB or cisplatin IC20 combos, cytotoxicity control for chromothriptic childhood tumor combination screen (AID 1671460); settings: Human astrocytes, viability inhibition, drug combinations, at 0.5 µM, stronger effect = higher value;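 note: cells exposed to compounds for 96 hours before viability readout; 0% = vehicle and 100% = killing control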
[18] = cisplatin combination, at 0.5 µM
[19] = measured here: BGB IC40 combination 0.05 uM, at 0.05 µM
[20] = measured here: BGB IC40 combination, at 0.05 µM
[21] = measured here: combination with cisplatin, at 0.5 µM
[22] = measured here: with BGB IC20 combination, at 0.5 µM
[23] = measured here: with cisplatin IC20 combination, at 0.5 µM
[24] = measured here: combination with BGB IC40, at 0.05 µM
[25] = measured here: combination with cisplatin, at 5 µM

**Q.** Which results are given for `Cc1cc(C=CC#N)cc(C)c1Nc1ccnc(Nc2ccc(C#N)cc2)n1`?
**A.** inhibition [1, 18]: -6.25%; inhibition ([1]; cisplatin combination, at 5 µM): -4.4%; inhibition [1, 19]: -11.4%; inhibition ([1]; single agent, at 5 µM): -18.3%; inhibition ([2]; at 0.5 µM): -10.6% (inactive); inhibition ([2]; cisplatin combo, at 5 µM): 14.8%; inhibition [2, 20]: -40.8%; inhibition [2, 21]: 0.155%; inhibition ([2]; single agent, at 5 µM): -17.1%; inhibition ([3]; at 0.5 µM): -12.8% (inactive); inhibition [3, 22]: -13.1%; inhibition [3, 23]: -15.2%; inhibition ([3]; single agent, at 0.05 µM): 1.38%; inhibition ([3]; single agent, at 5 µM): -26.3%

**Q.** Which fold change ([4]; stronger effect = lower value, cell number ratio, induced over uninduced) does the source give for `Nc1ncn(C2OC(CO)C(O)C2O)c(=O)n1` (stereo not drawn) here?
**A.** Its fold change is 0.707 (inactive).

**Q.** And the fold change ([4]; measured here: relative caspase fold change +Dox/-Dox)?
**A.** The fold change was 0.203.

**Q.** And the cell count ([4]; measured here: total cells with miR-34 induction, stronger effect = lower value)?
**A.** Its cell count is 2140.

**Q.** And the cell count ([4]; measured here: total cells without miR-34 induction)?
**A.** The cell count was 3020.

**Q.** And the z-score ([5]; MELAS cybrid survival, CellTiter-Glo 48 h, stronger effect = higher value)?
**A.** The z-score was -0.256 (inactive).

**Q.** And the z-score ([5]; Rieske KO mouse fibroblast survival, CellTiter-Glo 72 h)?
**A.** The z-score was 0.025.

**Q.** What about the inhibition ([6]; at 0.5 µM, stronger effect = higher value) of the same molecule?
**A.** The inhibition was -5.82% (inactive).

**Q.** And the inhibition ([6]; measured here: combination with BGB IC20, at 0.005 µM)?
**A.** The inhibition was 12.2%.

**Q.** And the inhibition ([6]; measured here: combination with BGB IC40, at 0.005 µM)?
**A.** Its inhibition is 6.88%.

**Q.** What about the inhibition [6, 24] of the same molecule?
**A.** Its inhibition is -0.515%.

**Q.** What about the inhibition ([6]; measured here: combination with cisplatin, at 0.5 µM, stronger effect = higher value) of the same molecule?
**A.** The inhibition was -8.35%.

**Q.** And the inhibition ([6]; measured here: combination with cisplatin, at 5 µM, stronger effect = higher value)?
**A.** Its inhibition is 15.6%.

**Q.** And the inhibition ([7]; BGB combo, at 5 µM)?
**A.** The inhibition was 35.3%.

**Q.** What about the inhibition ([7]; at 0.5 µM) of the same molecule?
**A.** The inhibition was 3.8% (inactive).

**Q.** What about the inhibition ([7]; cisplatin combo, at 5 µM) of the same molecule?
**A.** Its inhibition is 38.5%.

**Q.** What about the inhibition [7, 22] of the same molecule?
**A.** The inhibition was -3.13%.

**Q.** And the inhibition [7, 23]?
**A.** Its inhibition is 6.68%.

**Q.** And the inhibition ([7]; single agent, at 5 µM)?
**A.** Its inhibition is 47.8%.

**Q.** What about the inhibition ([8]; BGB IC20 combo, at 0.005 µM) of the same molecule?
**A.** Its inhibition is 3.99%.

**Q.** And the inhibition ([8]; BGB IC40 combo, at 0.005 µM)?
**A.** Its inhibition is -4.47%.

**Q.** And the inhibition ([8]; BGB IC40 combo, at 0.05 µM)?
**A.** The inhibition was 64.1%.

**Q.** What about the inhibition ([8]; at 0.5 µM) of the same molecule?
**A.** Its inhibition is -14.1% (inactive).

**Q.** And the inhibition ([8]; cisplatin combo, at 0.05 µM)?
**A.** Its inhibition is 62.8%.

**Q.** And the inhibition ([8]; cisplatin combo, at 0.5 µM)?
**A.** Its inhibition is -8.65%.

**Q.** What about the inhibition ([8]; cisplatin combo, at 5 µM) of the same molecule?
**A.** The inhibition was -9.29%.

**Q.** And the inhibition ([8]; measured here: 5 uM single agent, at 5 µM)?
**A.** Its inhibition is -4.38%.

**Q.** And the inhibition ([9]; at 0.5 µM)?
**A.** The inhibition was 1.69% (inactive).

**Q.** And the inhibition [9, 24]?
**A.** The inhibition was -18.7%.

**Q.** And the inhibition [9, 21]?
**A.** The inhibition was -16%.

**Q.** What about the inhibition [9, 25] of the same molecule?
**A.** Its inhibition is -12%.

**Q.** What about the inhibition ([10]; at 0.5 µM) of the same molecule?
**A.** Its inhibition is -6.96% (inactive).

**Q.** What about the inhibition ([10]; measured here: with BGB IC20, at 0.5 µM) of the same molecule?
**A.** Its inhibition is -12.6%.

**Q.** What about the inhibition ([10]; measured here: with BGB IC20, at 5 µM) of the same molecule?
**A.** Its inhibition is 18.2%.

**Q.** And the inhibition ([10]; measured here: with cisplatin IC20, at 0.5 µM)?
**A.** Its inhibition is -13.1%.

**Q.** What about the inhibition ([10]; measured here: with cisplatin IC20, at 5 µM) of the same molecule?
**A.** The inhibition was 4.48%.

**Q.** And the inhibition ([10]; single agent, at 5 µM)?
**A.** Its inhibition is 30.1%.

**Q.** What about the inhibition ([11]; at 0.5 µM) of the same molecule?
**A.** The inhibition was -21% (inactive).

**Q.** And the inhibition ([11]; measured here: combination with BGB at IC20, at 0.5 µM)?
**A.** The inhibition was -8.95%.

**Q.** What about the inhibition ([11]; measured here: combination with cisplatin at IC20, at 0.5 µM) of the same molecule?
**A.** The inhibition was -58.6%.

**Q.** And the inhibition ([12]; at 0.5 µM)?
**A.** The inhibition was 2.06% (inactive).

**Q.** And the inhibition ([12]; measured here: combo with BGB at IC20, at 0.5 µM)?
**A.** The inhibition was 4.05%.

**Q.** And the inhibition ([12]; measured here: combo with cisplatin at IC20, at 0.5 µM)?
**A.** The inhibition was 0.735%.

**Q.** What about the inhibition ([13]; at 0.5 µM) of the same molecule?
**A.** Its inhibition is 18.4% (inactive).

**Q.** What about the inhibition ([13]; measured here: inhibition with BGB combination, at 0.05 µM) of the same molecule?
**A.** Its inhibition is 8.02%.

**Q.** And the inhibition ([13]; measured here: inhibition with cisplatin combination, at 0.05 µM)?
**A.** Its inhibition is -5.92%.

**Q.** And the inhibition ([14]; at 0.5 µM)?
**A.** Its inhibition is -0.31% (inactive).

**Q.** And the inhibition [14, 21]?
**A.** The inhibition was -2.9%.

**Q.** And the inhibition [14, 25]?
**A.** Its inhibition is 21.8%.

**Q.** And the inhibition ([15]; at 0.5 µM)?
**A.** Its inhibition is 12.3% (inactive).

**Q.** What about the inhibition ([15]; measured here: BGB combination, at 0.5 µM) of the same molecule?
**A.** The inhibition was 18%.

**Q.** What about the inhibition ([15]; measured here: BGB combination, at 5 µM) of the same molecule?
**A.** The inhibition was 23.9%.

**Q.** What about the inhibition ([15]; measured here: cisplatin combination, at 0.5 µM) of the same molecule?
**A.** The inhibition was 0.452%.

**Q.** What about the inhibition ([15]; measured here: cisplatin combination, at 5 µM) of the same molecule?
**A.** Its inhibition is 23.8%.

**Q.** And the inhibition ([16]; BGB combination, concentration series, at 5 µM)?
**A.** The inhibition was 63.4%.

**Q.** And the inhibition ([16]; at 0.5 µM)?
**A.** The inhibition was 20.7% (inactive).

**Q.** What about the inhibition ([16]; cisplatin combination, concentration series, at 5 µM) of the same molecule?
**A.** Its inhibition is 51%.

**Q.** And the inhibition [17]?
**A.** The inhibition was 13.2% (inactive).

**Q.** And the inhibition ([17]; measured here: combo with BGB IC20)?
**A.** Its inhibition is 17.7%.

**Q.** And the inhibition ([17]; measured here: combo with cisplatin IC20)?
**A.** The inhibition was 11.2%.

**Q.** And the inhibition ([1]; at 0.5 µM)?
**A.** Its inhibition is 10.9% (inactive).

**Q.** And the inhibition [1, 18]?
**A.** Its inhibition is -8.96%.

**Q.** What about the inhibition ([1]; cisplatin combination, at 5 µM) of the same molecule?
**A.** The inhibition was 53.9%.

**Q.** And the inhibition [1, 19]?
**A.** The inhibition was 30.7%.

**Q.** And the inhibition ([1]; single agent, at 5 µM)?
**A.** The inhibition was 8.5%.

**Q.** What about the inhibition ([2]; at 0.5 µM) of the same molecule?
**A.** The inhibition was 6.45% (inactive).

**Q.** And the inhibition ([2]; cisplatin combo, at 5 µM)?
**A.** The inhibition was 53.3%.

**Q.** What about the inhibition [2, 20] of the same molecule?
**A.** The inhibition was -6.06%.

**Q.** And the inhibition [2, 21]?
**A.** The inhibition was 6.83%.

**Q.** What about the inhibition ([2]; single agent, at 5 µM) of the same molecule?
**A.** Its inhibition is 41.5%.

**Q.** What about the inhibition ([3]; at 0.5 µM) of the same molecule?
**A.** The inhibition was 0.69% (inactive).

**Q.** And the inhibition [3, 22]?
**A.** Its inhibition is 16.1%.

**Q.** And the inhibition [3, 23]?
**A.** The inhibition was -8.76%.

**Q.** And the inhibition ([3]; single agent, at 0.05 µM)?
**A.** The inhibition was -10.6%.

**Q.** And the inhibition ([3]; single agent, at 5 µM)?
**A.** The inhibition was 9.69%.
